From PubChem BioAssay AID588850 (Sanford-Burnham Center for Chemical Genomics, 2011)
About 3,100 (0.86%) of roughly 360,000 compounds were called active.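 Rule for the calls: active = at least 50% inhibition at 5 µM, scaled per plate between neutral and stimulator controls; inactive = the rest.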 The entries come from a sample that favours actives as a whole.

Experiment: NF-kB reporter blockers in CF airway cells – cell-based, GFP fluorescence, uHTS, primary screen (AID 588850);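 note: PAF is a Pseudomonas aeruginosa culture filtrate used as stimulus; plate controls were PAF-stimulated DMSO wells for no effect and unstimulated DMSO wells for full effect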
Settings: KKLEB NF-kB-GFP reporter, PAF-induced, GFP fluorescence overnight; at 5 µM; active compounds read high

inhibition, active:
COc1ccc(NC(=O)c2sc3nc(C)nc(N4CCN(c5ccccn5)CC4)c3c2C)c(OC)c1 53.3%
CC(C)OC(=O)c1ccc(NCc2cc(O)ccc2O)cc1Cl 86.3%
Cc1oc2c(c1C(=O)N1CCOCC1)C(=O)c1ccccc1C2=O 72.2%
O=S(=O)(Nc1ccc(O)c2ccccc12)c1ccc(OC(F)(F)F)cc1 96%
CCc1ccc(N(CC)c2ncnc3nc[nH]c23)cc1 58.2%
CC1(C)CCSC(/C=C/c2ccccc2)=N1 55.9%
O=C(CCl)Nc1ccc(Sc2ccc(NC(=O)CCl)cc2)cc1 93.7%
COc1ccc(NC(=O)c2cc(-c3cc(OC)c(OC)c(OC)c3)nc3ccccc23)c(OC)c1 60.9%
CC(C)n1cnc2c(Nc3cccc(Cl)c3)nc(N(CCO)CCCO)nc21 72.6%
Cc1oc2c(F)c(F)c(F)c(F)c2c1S(=O)(=O)Nc1cccc(C(F)(F)F)c1 50.4%
O=C(Nc1ccc(Cl)cc1)Nc1nnc(/C=C/c2ccccc2)s1 51.2%
O=C(CCl)Nc1cccc(CP(=O)(c2ccccc2)c2ccccc2)c1 58%
Cc1ccc(N(Cc2cc(=O)[nH]c3ccccc23)C(=O)CCl)cc1 63.4%
CN1c2ccc(C=O)c3c(C=O)ccc(c23)N(C)C1(C)C 88%
O=C1C(Cl)=C(Oc2ccccc2)C(=O)c2ccccc21 59.1%
COc1ccc(NC(=O)/C(Cl)=C(/Cl)S(=O)Cc2ccc(C)cc2)cn1 (configuration not stated) 90%
CCN1CCC(O)(/C=C/c2ccc(C)cc2)C(C(=O)/C=C/c2ccc(C)cc2)C1 (configuration not stated) 79.8%

inhibition, inactive:
O=C(COC(=O)c1cccnc1Cl)Nc1ccc(S(=O)(=O)N2CCOCC2)cc1 5.3%
O=C(O)CCc1nc2cc(Cl)ccc2n(Cc2ccccc2)c1=O 2.1%
COc1ccc(/C=C/C(=O)NC(=S)NN2CCCCC2c2cccnc2)cc1 (configuration not stated) -13%
Cn1c(C(=O)O)ccc1S(=O)(=O)N(Cc1ccccc1)Cc1ccccc1 -3.7%
N#CCCC(C#N)(c1cccnc1)N1CCOCC1 (configuration not stated) -15.6%
Cc1cc(OC(=O)c2ccccc2)c([N+](=O)[O-])c(=O)[nH]1 4.2%
CC(C)=CC(=O)Nc1nnc(-c2ccc(F)cc2)s1 0.2%
NC(=O)CSc1nnc(-c2cccc(S(=O)(=O)N3CCOCC3)c2)o1 -5.1%
CCC12CN3CC(CC)(CN(C1)C31C(=O)N(C)c3ccc(C)cc31)C2=O (configuration not stated) 8.9%
Cc1cc2c3ccccc3[nH]c(=O)n2n1 -16.8%
COC(=O)C1=C(C)N(C)C(=O)NC1c1ccc([N+](=O)[O-])o1 (configuration not stated) 1.5%
FC(F)Oc1ccc(NC(=S)NCc2ccco2)cc1Cl -1.9%
O=C(CN1CCOCC1)N1CCCc2c1c(=O)oc1ccc(OCc3ccccc3)cc21 -14.3%
CN(C(=O)CCN1C(=O)/C(=C/c2ccccc2F)SC1=S)C1CCS(=O)(=O)C1 (configuration not stated) -14.9%
CN(CC(=O)Nc1ccc(OC(F)(F)F)cc1)C(=O)C1CCC1 6.5%
CC1=C(C)CC(C(=O)NNC(=O)c2ccccc2O)C(C(=O)O)C1 (configuration not stated) -2.9%
CCN(CC)CCn1c(/N=C/c2cc(Br)ccc2O)nc2ccccc21 2.3%
CCN(CC)CCCNC(=O)c1cn(C)c2ccc(S(=O)(=O)N(C)C3CCCCC3)cc2c1=O 9.2%
O=C1c2ccccc2NC(c2ccccc2O)N1NS(=O)(=O)c1ccccc1 (configuration not stated) -6.3%
CCOc1ccc(S(=O)(=O)NCCC(=O)NNC(=O)c2ccc(F)cc2)cc1 9.6%
CC1(C(=O)O)CCN1C(=O)/C=C/c1ccccc1 (configuration not stated) 11.9%
COc1ccccc1NS(=O)(=O)c1ccc(C(=O)N2CCN(c3ccccc3O)CC2)cc1 6.4%
Cc1onc(NC(=O)c2ccc([N+](=O)[O-])o2)c1Br 27.3%
CN(CC(=O)O)S(=O)(=O)c1ccc2oc3ccccc3c2c1 -19.3%
O=C(Nn1c(-c2ccc(Cl)cc2)nc2ccccc2c1=O)c1cccnc1Cl 0.4%
CCc1cc(-c2nnn(CCC3COCCO3)c2CC)ccc1-c1cn(Cc2ccc3ccccc3c2)nn1 (configuration not stated) 19.3%
O=C(Nc1ccn(Cc2ccccc2)n1)c1n[nH]c([N+](=O)[O-])c1Cl -15.6%
Cc1ccc(C2CCN(C(=S)Nc3cccc(Cl)c3)C2)cc1 (configuration not stated) 7.5%
O=c1c2cc(Br)ccc2nc(-c2cccc(Cl)c2)n1O -1.4%
Cc1cc(Br)ccc1NC(=O)CN(C)C(=O)CN1C(=O)NC2(CCCC2)C1=O -8.9%
CCCN(c1ccc(C(C)C)cc1)S(=O)(=O)c1c(C)[nH]c(=O)[nH]c1=O -4.9%
Cc1cc(C)c(S(=O)(=O)c2cc(F)ccc2C)c(=O)[nH]1 -12.1%
CC(C(=O)Nc1ccccc1-c1ccccc1)N1CCOCC1 (configuration not stated) 14.5%
Cc1ccc(C(=O)N/C(=C\c2cccs2)C(=O)NCCc2ccccn2)cc1C 5.1%
Cn1cc([N+](=O)[O-])c(C(=O)Nc2ccc3c(c2)OCCO3)n1 15.1%
COc1ccc(C(C(=O)NCc2ccccc2)N(Cc2cccs2)C(=O)c2cnccn2)cc1 (configuration not stated) -3.9%
COc1cc(C(O)c2nc(-c3cccc(C(=O)O)c3)cs2)ccc1F (configuration not stated) 12.4%
Cc1ccc(C2=CSC3=NS(=O)(=O)CCN23)cc1C 6.1%
Cc1ccc(S(=O)(=O)N2C[C@H]3n4c(=O)ccc(=O)n4C[C@H](OC(=O)NC4CCCC4)[C@@]3(O)C2)cc1 -0.9%
Cc1ccc(/C=N/NC(=O)CSc2nc3ccccc3o2)cc1 -2.1%
Cc1cc(C)n(CC(C)NCc2c(C(=O)N3CCOCC3)nc3c(C)cccn23)n1 (configuration not stated) -0.6%
CC(=O)c1cccc(-c2cnc3c(NC=O)cc(-c4ccc(N(C)C)cc4)cn23)c1 29.8%
O=c1[nH]c(/C=C/c2cccc(Br)c2)nc2ccccc12 20.4%
O=C(CCS(=O)(=O)Cc1ccccc1F)NCCCN1CCCCC1 5%
C[C@H]1Cn2cnc(C(=O)N[C@H](C)c3ccccc3)c2C(=O)N1 -3.8%
O=C(Nc1ccc(F)cc1)Nc1nnc([C@H]2C[C@H](O)[C@@H](CO)O2)s1 8%
Cc1ccc(NC(=O)c2ccc(CSc3ncnc4nc[nH]c34)cc2)c(C)c1 -2.8%
COC(=O)C1CCN(C(=O)COC(=O)c2cc(S(=O)(=O)N3CCOCC3)ccc2C)CC1 5.9%
O=C(Nc1cccc2ccccc12)c1onc2c1CCCC2 -10.2%
CC1CCN(C(=O)c2ccccc2NC(=O)Cc2ccccc2)CC1 16.1%
COC(=O)CNC(=O)C(CCSC)NC(C)=O (configuration not stated) -2.1%
O=C(CSCc1ccccc1)Nc1ccccc1 -2.5%
CC(C#N)(NC(=O)CN1CCN(S(=O)(=O)c2cc(C(F)(F)F)ccc2Cl)CC1)C1CC1 (configuration not stated) 17.9%
NS(=O)(=O)c1ccc(CCNC(=O)CCCn2c(SCC(=O)N3CCCC3)nc3ccsc3c2=O)cc1 -8.6%
COc1cc(C(=O)OC(C)C(=O)NCC2CCCCC2)cc(NC(=O)c2ccco2)c1OC (configuration not stated) -5.7%
c1csc(-c2nnc(COc3ncnc4sccc34)o2)c1 18.1%
CC(=O)Nc1ccc(NC(=O)CSCc2cnn(-c3ccccc3)c2-n2cccc2)cc1 11.8%
Cc1ccc(C(=O)CCC(=O)N(C)CC(=O)Nc2c(Cl)cccc2Cl)cc1 -7.8%
CC(=O)N(Cc1cc(=O)[nH]c2ccccc12)c1ccc(C)cc1C 10.4%
COc1ccc(/C=C/c2nnc(NC(=O)C(C)C)s2)cc1 17.7%
COCCNC(=O)c1ccc2c(c1)ncn2-c1ccc(C)c(Cl)c1 -3.6%
COc1ccccc1OCc1ccc(C(=O)N2CCN(C)CC2)o1 6.4%
COC(=O)Cc1c(O)ccn(Cc2cccc(C(F)(F)F)c2)c1=O -7.8%
Cc1ccccc1-c1ccc2c(c1)O[C@@H](CN(C)Cc1ccc(C(=O)O)cc1)[C@@H](C)CN([C@H](C)CO)S2(=O)=O 44.9%
CCC(C(=O)NCc1cccnc1)n1nc(C)c2sc3ccccc3c2c1=O (configuration not stated) 9.9%
CCCCc1nc(NCCN)c(C#N)c2c1CSC(C)(C)C2 2.5%
N#Cc1c(N)nc2c3c(sc(=N)c2c1N)NC(=O)CC3c1ccccc1Cl (configuration not stated) -8.3%
COc1cc(C=C(OC(C)=O)c2ccc3c(c2)OCO3)cc(OC)c1OC -22.3%
CC1(C(=O)NS(=O)(=O)c2ccccc2)CCN1C(=O)C/C=C/c1ccccc1 (configuration not stated) 0.3%
Cc1cc(NS(=O)(=O)c2ccccc2)no1 -1.3%
